{"source": "PubChem BioAssay (EPA / NIEHS)", "note": "Calls of active or inactive are those of the source. The calls were made as follows: active = hit-call score of the fitted dose curve at least 0.9, where 1 is the maximum; inactive = score below 0.9.", "data": [{"read-out": "Intercellular Adhesion Molecule 1 (ICAM1), ICAM1 (gene 3383)", "assay": "BSK_KF3CT_ICAM1: BioMAP Diversity Plus: KF3CT Assay for Intercellular Adhesion Molecule 1 (ICAM1) Biomarker Activity (AID 2283067)", "settings": "primary human keratinocytes with fibroblasts; actives raise or lower the signal", "method_in_brief": "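Human keratinocyte–foreskin fibroblast co-culture was treated for 24 h. Cell-surface ICAM-1 was quantified by ELISA, fitted bidirectionally relative to DMSO. Cytotoxicity was checked in parallel cultures by SRB total-protein staining.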", "values": [{"smiles": "On1ccccc1=S", "AC50": "10.4 µM (active)"}, {"smiles": "O=c1[nH]c2ccc(S(=O)CCN3CCC(Cc4ccc(F)cc4)CC3)cc2o1", "note": "(stereo unspecified)", "outcome": "inactive"}, {"smiles": "O=C(NS(=O)(=O)/C=C/c1ccccc1)c1ccc(F)cc1Cl", "outcome": "inactive"}, {"smiles": "COc1ccc(-n2nc(C(F)F)cc2-c2ccc(S(C)=O)cc2)cc1", "note": "(stereo unspecified)", "outcome": "inactive"}, {"smiles": "CCCN(C1CCN(C(=O)C2CCNCC2)CC1)[C@@H]1CCc2ccc(OC)cc2C1", "outcome": "inactive"}, {"smiles": "O=C1CCCCCN1", "outcome": "inactive"}, {"smiles": "Nc1cccc(N)c1", "outcome": "inactive"}, {"smiles": "Fc1ccccc1[C@@H](F)COC1CCC(Nc2ncnc3[nH]ncc23)CC1", "note": "(stereo partly specified)", "outcome": "inactive"}, {"smiles": "CCn1nc(Cc2ccccc2)cc1C1CCN(C[C@H]2C[C@H](N(C)[C@@H](C(=O)O)C(C)C)C[C@@H]2c2cccc(F)c2)CC1", "outcome": "inactive"}, {"smiles": "C=CC(=C)CCC=C(C)C", "outcome": "inactive"}, {"smiles": "CC(C)(O)c1coc(S(=O)(=O)NC(=O)Nc2c3c(cc4c2CCC4)CCC3)c1", "outcome": "inactive"}, {"smiles": "CC(=O)OCCC(C)C", "outcome": "inactive"}, {"smiles": "O=C1OC(=O)C2C3C=CC(C3)C12", "note": "(stereo unspecified)", "outcome": "inactive"}, {"smiles": "O=C(O)c1cccc(Oc2ccccc2)c1", "outcome": "inactive"}, {"smiles": "CCCCCCCCCCCCCCCO", "outcome": "inactive"}, {"smiles": "O=C(CCCCCCCCc1cccnc1)N1CCC(C=C(c2ccccc2)c2ccccc2)CC1", "AC50": "16.6 µM (active)"}, {"smiles": "COC(=O)c1ccccc1O", "outcome": "inactive"}, {"smiles": "CCC(C)(C)C(=O)O[C@H]1C[C@@H](C)C=C2C=C[C@H](C)[C@H](CC[C@@H]3C[C@@H](O)CC(=O)O3)[C@H]21", "AC50": "31.2 µM (active)"}, {"smiles": "O=c1n(CC2CO2)c(=O)n(CC2CO2)c(=O)n1CC1CO1", "note": "(stereo unspecified)", "outcome": "inactive"}, {"smiles": "O=C(O)c1cccc(N(Cc2cccnc2)c2ccc(OC(F)F)c(OC(F)F)c2)c1", "outcome": "inactive"}, {"smiles": "C1=CCCC=CCCC=CCC1", "outcome": "inactive"}, {"smiles": "O=C(O)c1cc(N=Nc2ccc(S(=O)(=O)Nc3ccccn3)cc2)ccc1O", "outcome": "inactive"}, {"smiles": "CCOc1cccc(-n2cc(C(=O)N3CCN(c4cc(C(=O)O)c5ccccc5c4)CC3)nc2-c2ccc(C)cc2)c1", "AC50": "30.5 µM (active)"}, {"smiles": "CC(C)CCO", "outcome": "inactive"}, {"smiles": "CC(=O)OC[C@H]1O[C@@](COC(C)=O)(O[C@H]2O[C@H](COC(C)=O)[C@@H](OC(C)=O)[C@H](OC(C)=O)[C@H]2OC(C)=O)[C@@H](OC(C)=O)[C@@H]1OC(C)=O", "outcome": "inactive"}, {"smiles": "NC(=O)NO", "outcome": "inactive"}, {"smiles": "COc1ccc(/C=C/S(=O)(=O)NC(=O)c2ccc(C)cc2Cl)cc1", "outcome": "inactive"}, {"smiles": "Nc1ccc(Nc2ccccc2)cc1", "outcome": "inactive"}, {"smiles": "CN(C)c1ccc(Cc2ccc(N(C)C)cc2)cc1", "outcome": "inactive"}, {"smiles": "Cc1ccc(C)c(O)c1", "outcome": "inactive"}]}, {"read-out": "Interferon-gamma inducible Protein 10 (IP10), CXCL10 (gene 3627)", "assay": "BSK_KF3CT_IP10: BioMAP Diversity Plus: KF3CT Assay for Interferon-gamma inducible Protein 10 (IP10) Biomarker Activity (AID 2283068)", "settings": "primary human keratinocytes with fibroblasts; actives raise or lower the signal", "method_in_brief": "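In a primary skin co-culture of keratinocytes and fibroblasts, IP-10 is quantified by ELISA at 24 h after dosing. SRB staining of parallel wells monitors overt toxicity. Curves are fitted both directions against DMSO.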", "values": [{"smiles": "On1ccccc1=S", "AC50": "10.3 µM (active)"}, {"smiles": "O=c1[nH]c2ccc(S(=O)CCN3CCC(Cc4ccc(F)cc4)CC3)cc2o1", "note": "(stereo unspecified)", "outcome": "inactive"}, {"smiles": "COc1ccc(-n2nc(C(F)F)cc2-c2ccc(S(C)=O)cc2)cc1", "note": "(stereo unspecified)", "outcome": "inactive"}, {"smiles": "CC(C)(O)c1coc(S(=O)(=O)NC(=O)Nc2c3c(cc4c2CCC4)CCC3)c1", "outcome": "inactive"}, {"smiles": "O=C1OC(=O)C2C3C=CC(C3)C12", "note": "(stereo unspecified)", "outcome": "inactive"}, {"smiles": "O=C(O)c1cccc(Oc2ccccc2)c1", "outcome": "inactive"}, {"smiles": "O=c1n(CC2CO2)c(=O)n(CC2CO2)c(=O)n1CC1CO1", "note": "(stereo unspecified)", "outcome": "inactive"}, {"smiles": "O=C(O)c1cc(N=Nc2ccc(S(=O)(=O)Nc3ccccn3)cc2)ccc1O", "outcome": "inactive"}, {"smiles": "CC(C)CCO", "outcome": "inactive"}, {"smiles": "NC(=O)NO", "outcome": "inactive"}, {"smiles": "COc1ccc(/C=C/S(=O)(=O)NC(=O)c2ccc(C)cc2Cl)cc1", "AC50": "32.6 µM (active)"}]}, {"read-out": "not listed separately", "assay": "BSK_KF3CT_SRB: Viability Assessment in the BioMAP Diversity Plus: KF3CT Assay (AID 2283069);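 also: total protein by sulforhodamine B staining as a cytotoxicity measure; read 24 h after compound addition; fitted for both signal gain and loss against DMSO baseline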", "settings": "primary human keratinocytes with fibroblasts", "method_in_brief": "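SRB read-out at 560 nm (0.1% stain, TCA-fixed cells) gauges overt cytotoxicity in a human skin keratinocyte–fibroblast co-culture 24 h post-dosing. Signal change was fitted bidirectionally relative to DMSO control.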", "values": [{"smiles": "On1ccccc1=S", "AC50": "6.33 µM (active)"}, {"smiles": "O=c1[nH]c2ccc(S(=O)CCN3CCC(Cc4ccc(F)cc4)CC3)cc2o1", "note": "(stereo unspecified)", "outcome": "inactive"}, {"smiles": "O=C(NS(=O)(=O)/C=C/c1ccccc1)c1ccc(F)cc1Cl", "outcome": "inactive"}, {"smiles": "COc1ccc(-n2nc(C(F)F)cc2-c2ccc(S(C)=O)cc2)cc1", "note": "(stereo unspecified)", "outcome": "inactive"}, {"smiles": "CCCN(C1CCN(C(=O)C2CCNCC2)CC1)[C@@H]1CCc2ccc(OC)cc2C1", "outcome": "inactive"}, {"smiles": "O=C1CCCCCN1", "outcome": "inactive"}, {"smiles": "Nc1cccc(N)c1", "outcome": "inactive"}, {"smiles": "Fc1ccccc1[C@@H](F)COC1CCC(Nc2ncnc3[nH]ncc23)CC1", "note": "(stereo partly specified)", "outcome": "inactive"}, {"smiles": "CCn1nc(Cc2ccccc2)cc1C1CCN(C[C@H]2C[C@H](N(C)[C@@H](C(=O)O)C(C)C)C[C@@H]2c2cccc(F)c2)CC1", "outcome": "inactive"}, {"smiles": "C=CC(=C)CCC=C(C)C", "outcome": "inactive"}, {"smiles": "CC(C)(O)c1coc(S(=O)(=O)NC(=O)Nc2c3c(cc4c2CCC4)CCC3)c1", "outcome": "inactive"}, {"smiles": "CC(=O)OCCC(C)C", "outcome": "inactive"}, {"smiles": "O=C1OC(=O)C2C3C=CC(C3)C12", "note": "(stereo unspecified)", "outcome": "inactive"}, {"smiles": "O=C(O)c1cccc(Oc2ccccc2)c1", "outcome": "inactive"}, {"smiles": "CCCCCCCCCCCCCCCO", "outcome": "inactive"}, {"smiles": "O=C(CCCCCCCCc1cccnc1)N1CCC(C=C(c2ccccc2)c2ccccc2)CC1", "AC50": "14.7 µM (active)"}, {"smiles": "COC(=O)c1ccccc1O", "outcome": "inactive"}, {"smiles": "CCC(C)(C)C(=O)O[C@H]1C[C@@H](C)C=C2C=C[C@H](C)[C@H](CC[C@@H]3C[C@@H](O)CC(=O)O3)[C@H]21", "AC50": "34.8 µM (active)"}, {"smiles": "O=c1n(CC2CO2)c(=O)n(CC2CO2)c(=O)n1CC1CO1", "note": "(stereo unspecified)", "outcome": "inactive"}, {"smiles": "O=C(O)c1cccc(N(Cc2cccnc2)c2ccc(OC(F)F)c(OC(F)F)c2)c1", "outcome": "inactive"}, {"smiles": "C1=CCCC=CCCC=CCC1", "outcome": "inactive"}, {"smiles": "O=C(O)c1cc(N=Nc2ccc(S(=O)(=O)Nc3ccccn3)cc2)ccc1O", "outcome": "inactive"}, {"smiles": "CCOc1cccc(-n2cc(C(=O)N3CCN(c4cc(C(=O)O)c5ccccc5c4)CC3)nc2-c2ccc(C)cc2)c1", "AC50": "21.3 µM (active)"}, {"smiles": "CC(C)CCO", "outcome": "inactive"}, {"smiles": "CC(=O)OC[C@H]1O[C@@](COC(C)=O)(O[C@H]2O[C@H](COC(C)=O)[C@@H](OC(C)=O)[C@H](OC(C)=O)[C@H]2OC(C)=O)[C@@H](OC(C)=O)[C@@H]1OC(C)=O", "outcome": "inactive"}, {"smiles": "NC(=O)NO", "outcome": "inactive"}, {"smiles": "COc1ccc(/C=C/S(=O)(=O)NC(=O)c2ccc(C)cc2Cl)cc1", "outcome": "inactive"}, {"smiles": "Nc1ccc(Nc2ccccc2)cc1", "outcome": "inactive"}, {"smiles": "CN(C)c1ccc(Cc2ccc(N(C)C)cc2)cc1", "outcome": "inactive"}, {"smiles": "Cc1ccc(C)c(O)c1", "outcome": "inactive"}]}]}
